# Among all 390,000 compounds or so, about 17,000 (4.4%) were called active. A call without a number means that no potency is given here. Roughly 8% stayed inconclusive and do not appear here. The call rests on the fitted dose curve; in most records, active means well fitted inhibition curve with a large enough effect; inconclusive means small, poorly fitted or top-dose-only effect; inactive means no such curve, though single readings can be large or run the other way. Many of the other results were omitted from the sample, so actives are more common in it than they were.
# Target: Lysine-specific demethylase 4A (Homo sapiens) (UniProt O75164)
# Sequence (O75164 whole entry, looked up, the tested form may be a part): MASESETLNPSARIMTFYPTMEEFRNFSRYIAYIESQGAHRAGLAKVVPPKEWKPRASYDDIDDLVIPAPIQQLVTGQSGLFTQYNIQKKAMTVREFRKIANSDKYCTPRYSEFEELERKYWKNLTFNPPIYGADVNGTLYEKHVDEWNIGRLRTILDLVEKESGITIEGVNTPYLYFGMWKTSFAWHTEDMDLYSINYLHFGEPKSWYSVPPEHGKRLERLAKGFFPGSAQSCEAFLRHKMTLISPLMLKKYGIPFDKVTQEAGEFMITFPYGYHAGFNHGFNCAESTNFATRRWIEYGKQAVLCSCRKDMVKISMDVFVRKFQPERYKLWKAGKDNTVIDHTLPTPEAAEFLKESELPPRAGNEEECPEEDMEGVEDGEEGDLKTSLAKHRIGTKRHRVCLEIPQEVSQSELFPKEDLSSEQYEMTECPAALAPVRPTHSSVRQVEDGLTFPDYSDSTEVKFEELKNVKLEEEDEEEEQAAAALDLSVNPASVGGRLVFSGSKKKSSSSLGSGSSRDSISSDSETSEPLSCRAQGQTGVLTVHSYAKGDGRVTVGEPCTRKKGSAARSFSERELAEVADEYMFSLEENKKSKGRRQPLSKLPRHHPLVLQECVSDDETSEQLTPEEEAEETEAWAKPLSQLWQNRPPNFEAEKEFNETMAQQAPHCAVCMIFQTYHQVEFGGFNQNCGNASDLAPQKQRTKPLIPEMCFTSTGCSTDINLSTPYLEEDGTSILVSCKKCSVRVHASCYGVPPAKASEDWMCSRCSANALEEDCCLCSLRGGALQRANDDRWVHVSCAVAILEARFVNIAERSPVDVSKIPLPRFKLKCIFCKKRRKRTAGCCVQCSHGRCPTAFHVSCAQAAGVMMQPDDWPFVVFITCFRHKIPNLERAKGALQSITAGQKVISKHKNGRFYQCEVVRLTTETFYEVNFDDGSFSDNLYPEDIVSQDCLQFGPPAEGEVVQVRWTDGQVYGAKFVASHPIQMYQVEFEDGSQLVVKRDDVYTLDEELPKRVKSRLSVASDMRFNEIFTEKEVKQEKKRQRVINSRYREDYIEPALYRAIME
# Assay: qHTS Assay for Inhibitors of JMJD2A-Tudor Domain; further: nearly all actives have a fitted effect of over 50% in size
# Settings: AlphaScreen JMJD2A-Tudor / H3K4me3 peptide binding; series mostly up to 114 µM
# Potency means the concentration at half of the fitted maximal effect.
row,SMILES,Potency
1,O=C(NCC(c1ccc2c(c1)OCO2)N1CCN(c2ccccc2)CC1)C(=O)Nc1ccccc1F (configuration not stated),inactive
2,CCn1c(C)nc2c1C(=O)c1ccccc1C2=O,inactive
3,CCOC(=O)NN1C(=O)c2ccccc2NC1c1cccc(O)c1 (configuration not stated),inactive
4,CC(=O)c1ccc(NC(=O)c2nc(-c3ccc(C)cc3)n3c2CCCCC3)cc1,inactive
5,CCOC(=O)c1ccc(NC(=O)c2csc3c2CCCCC3)cc1,inactive
6,CNS(=O)(=O)c1ccc(NC(=O)C2CC(=O)N(c3ccc(Cl)cc3)C2)cc1 (configuration not stated),56.2 µM (active)
7,COc1ccc(NS(=O)(=O)c2ccc(Oc3c(C#N)cccc3C#N)cc2)cc1,inactive
8,O=C(CSc1nc(=O)[nH]c2c1CCCC2)Nc1cc(C(F)(F)F)ccc1Cl,inactive
9,CC(=O)N1c2ccc(S(=O)(=O)N3CCCCCC3)cc2CC1C(=O)NCc1ccccc1C (configuration not stated),inactive
10,Cc1cc2nn(-c3ccc(Cl)cc3)nc2cc1NC(=O)C(C)C,inactive
11,Cc1ncc(CO)c(/C=N/NC(=O)c2cccc(S(=O)(=O)N3CCCC3)c2)c1O,22.4 µM (active)
12,CN1CCN(CCC(=O)N/N=C/C=C2\N(C)c3ccccc3C2(C)C)CC1,inactive
13,COc1ccccc1N1CCN(c2ncnc3onc(-c4cccc(Cl)c4)c23)CC1,inactive
14,CCOC(=O)c1ccc(NC(=O)c2nc[nH]c2C(=O)NCc2ccccc2)cc1,inactive
15,O=C(O)/C=C/C(=O)NNc1ccc([N+](=O)[O-])cc1,31.6 µM (active)
16,CCOC(=O)Cc1ccc(NC(=O)Nc2c[nH]c(=O)[nH]c2=O)cc1,inactive
17,Cc1cc(NC(=O)C(C)SCC(=O)Nc2ccccc2N2CCCCC2)no1 (configuration not stated),inactive
18,O=C(Nc1ccc2nc(SCCOc3ccccc3Cl)sc2c1)c1ccco1,inactive
19,Cc1ccc(-c2nc(Cn3c(=O)cc(-c4ccccc4)c4c(C)nn(C)c43)c(C)o2)cc1,inactive
20,Cc1ccc(OCCCC(=O)Nc2ccc(N3CCOCC3)cc2)cc1,inactive
21,CCOc1ccc(NC(=O)Cn2cc(C(=O)c3ccc(C)cc3)c(=O)c3cc4c(cc32)OCCO4)cc1,inactive

row,SMILES,Potency
1,Cc1ccc(C)n1-c1nnc(N2CCC(C(=O)NCc3ccc(F)cc3)CC2)s1,inactive
2,O=C1C(=O)N(CCN2CCOCC2)C(c2cccc(Cl)c2)/C1=C(/O)c1ccc2c(c1)OCO2 (configuration not stated),inactive
3,OCc1ccc(OCCCOc2cccc3cccnc23)cc1,inactive
4,CCOc1cccc(/C=N/N2C(=O)CSC2=S)c1O,20 µM (active)
5,CN1CCN(c2ccc(S(=O)(=O)N3CCOCC3)cc2NC(=O)CCc2ccccc2)CC1,inactive
6,CN(C)c1ccc(C(CNC(=O)c2ccc(F)cc2)c2c[nH]c3ccccc23)cc1 (configuration not stated),25.1 µM (active)
7,O=C(Nc1ccccc1)N1CCC(C(=O)N2CCN(Cc3ccccc3)CC2)CC1,inactive
8,CCN(CCCNC(=O)c1cc2c(=O)n(CC)c3ccccc3c2s1)Cc1ccccc1,inactive
9,CN(C)c1ccc(CSc2ccccc2)cc1,20 µM (active)
10,Oc1cc2c(cc1O)CN(C(=S)NCCc1ccc(Cl)cc1)CCC2,44.7 µM (active)
11,Cc1ccc(NS(=O)(=O)c2cc3c(cc2Br)NC(=O)CO3)cc1C,inactive
12,CCN(CC)S(=O)(=O)c1ccc2c(c1)N(CC(=O)NCC(C)c1ccccc1)C(=O)CO2 (configuration not stated),inactive
13,Cc1ccc(Cn2ncc3c4sc(C)cc4n(C)c3c2=O)c(C)c1,inactive
14,Cc1ccc(CNC(=O)Cn2c(=O)ccc3cc(S(=O)(=O)N4CCCC4)ccc32)cc1,inactive
15,Cc1ccc(NC(=O)COC(=O)CCc2nc3ccccc3n2-c2ccccc2)c(C)c1,inactive
16,CC1=C(c2ccc(F)cc2)S(=O)(=O)N=C1N1CCC(C(=O)NCCc2ccccc2C)CC1,inactive
17,O=c1cc(CSc2ncn[nH]2)[nH]c2ccc(F)cc12,inactive
18,Cc1cccc(-n2c(=O)c3c(c4cc(C)ccc4n3C)n(CC(=O)Nc3ccccc3Cl)c2=O)c1,inactive
19,CCOc1ccc(CNC(=O)c2cccc(Nc3nc4ccccc4n4nnnc34)c2)cc1OC,inactive
20,Cc1cc(C)n(-c2ccc(NC(=O)C3CCCCN3C(=O)c3cccs3)cc2)n1 (configuration not stated),inactive
21,Cc1cccc(C(=O)NCCc2nc3ccccc3n2Cc2ccccc2Cl)c1,inactive

row,SMILES,Potency
1,O=C(Nc1cccc2cccnc12)C(F)(F)F,inactive
2,COc1ccc(-c2cn3nc(N4CCCC(C(=O)NCCCOC(C)C)C4)sc3n2)cc1 (configuration not stated),inactive
3,Cc1cc(C)c(/C=C/c2onc(C)c2S(=O)(=O)N2CCC(C(=O)Nc3ccc(Cl)cc3C)CC2)c(C)c1,inactive
4,Cc1ccccc1NC(=O)CCOc1ccccc1,inactive
5,O=[N+]([O-])c1ccccc1Nc1ccc(O)cc1,63.1 µM (active)
6,O=C(Cn1ncn2nc(-c3cccs3)cc2c1=O)NCc1cccc(Br)c1,inactive
7,COc1ccccc1/C=N/N1CCN(Cc2ccccc2Cl)CC1,44.7 µM (active)
8,Cc1ccccc1NC(=S)N(CCCN1CCOCC1)Cc1cccs1,inactive
9,CCOC(=O)N1CCN(CCC(=O)Nc2cc(OC)ccc2OC)CC1,inactive
10,CC(C)(C)CN1C(=O)C(=O)NC[C@H]1Cc1cccc2ccccc12,inactive
11,COc1ccc(C(=O)c2c(C)c(CCC#N)n3ccccc23)c(OC)c1,35.5 µM (active)
12,COc1ccccc1NC(=O)Nc1nnc(Cc2ccc(F)cc2)s1,inactive
13,Fc1ccc(-n2ncc3c(Nc4ccc(Oc5ccccc5)cc4)ncnc32)cc1,inactive
14,Cn1nnnc1SCCCNCc1cccc(OCc2ccc(Cl)cc2)c1,inactive
15,COc1ccc(-c2nc(SCC(=O)N3CCCCC3C)n[nH]2)cc1 (configuration not stated),inactive
16,CCS(=O)(=O)c1cc([N+](=O)[O-])c(Sc2ccccc2N)s1,44.7 µM (active)
17,CCOC(=O)c1cccc(NC(=O)C(Cc2ccccc2)NS(=O)(=O)c2cccc3nsnc23)c1 (configuration not stated),inactive
18,COc1ccc(-n2c(SC)nc3sc4c(c3c2=O)CCN(C(C)=O)C4)cc1,inactive
19,COc1ccc(OCc2ccc(-c3nc4ccccc4c(=O)n3N)o2)cc1,inactive
20,CCCc1nn2c(=O)cc(COC(=O)c3ccc(NC(=O)C(C)Oc4ccccc4)cc3)nc2s1 (configuration not stated),inactive

# Source: PubChem BioAssay AID504339 (National Center for Advancing Translational Sciences (NCATS), 2011)
